According to paper PMC5540273 (PLoS ONE, 2017):

What follows are molecules tested on T1, DRAK1. Details: concentration: 1 μM, replicates: in singlicate; n = 1.
T1 construct: gene STK17A
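Also: KINOMEscan kinase panel screen.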

`Cl.Cn1ccc(-c2cccc(Nc3ccnc4cc(-c5nccs5)ccc34)c2)n1` [GW525701] was tested. Which “%Inh” value did it give?
The value was 8%.

Which “%Inh” value does the source give for `Nc1nc(-c2ccccn2)c(-c2ccnc3ccccc23)s1` [GW548057] here?
Its value is 0%.

With `CC(C)N1CCC(n2cnc(-c3ccc(F)cc3)c2-c2ccnc(N)n2)CC1` [SB-223132] as the molecule, how does the “%Inh” value read?
Its value is 7%.

Which “%Inh” value does the source give for `Fc1cccc(COc2ccc(Nc3ncnc4cc[nH]c34)cc2Cl)c1` here?
The value was 55%.

For `Cc1cc(N2CCC(NS(=O)(=O)c3ccc(F)cc3)CC2)nc(Nc2cccc(C#N)c2)n1.O=C(O)C(F)(F)F` [GSK1653537], which “%Inh” value is on record?
Its value is 3%.

How did the “%Inh” value turn out when `C[C@H]1CC[C@@H](C(=O)Nc2ccccc2)CN1c1cc(-c2ccc3c(N)n[nH]c3c2)nc(N)n1` [GSK2283293] was run?
The value was 97.9%.

How did the “%Inh” value turn out when `CC(C)(C)c1ccc(-n2cnc3c(N)ncnc32)cc1` [SKF-97263] was run?
Its value is 85%.

How did the “%Inh” value turn out when `Cc1ccc(NC(=O)c2cccc(C#N)c2)cc1-c1ccc(C(=O)Nc2ccncc2)cc1` [GSK1398463] was run?
The value was 0%.

With `Fc1cccc(COc2ccc(Nc3ncnc4nn5ccccc5c34)cc2Cl)c1` [GW689066] as the molecule, how does the “%Inh” value read?
The value was 87%.

Which “%Inh” value does the source give for `Cn1ccc2ncnc(Oc3ccc(NC(=O)Nc4cccnc4)c(Cl)c3)c21` here?
The value was 8%.

With `COc1ccc(NC(=O)c2ccc(-c3cc(-c4nnc(C)o4)ccc3C)cc2)cc1` [GW595885] as the molecule, how does the “%Inh” value read?
Its value is 0%.

How did the “%Inh” value turn out when `CS(=O)(=O)CCNCc1ccc(-c2ccc3ncnc(Nc4ccc(OCc5ccccc5)c(Cl)c4)c3c2)o1.Cl` [GW574783] was run?
Its value is 16%.

Which “%Inh” value does the source give for `CSc1ccc(NC2=C(c3ccccc3Cl)C(=O)NC2=O)cc1` [SB-342411] here?
The value was 0%.

For `CCn1c(-c2ccncc2)nc2cnccc21` [SB-735216], which “%Inh” value is on record?
Its value is 0%.

With `Cn1cc(-c2ccc3c(c2)CCN3C(=O)Cc2cccc(C(F)(F)F)c2)c2c(N)ncnc21` [GSK2606414] as the molecule, how does the “%Inh” value read?
Its value is 3%.

With `CNc1nccc(-c2c(-c3ccc(F)cc3)ncn2CCCN2CCOCC2)n1` [SB-222516] as the molecule, how does the “%Inh” value read?
Its value is 12%.

How did the “%Inh” value turn out when `CN1CCC(n2cnc(-c3ccc(F)cc3)c2-c2ccnc(NC3CCNCC3)n2)CC1` [SB-229482] was run?
Its value is 0%.

`Clc1cc(Nc2ncnc3cc[nH]c23)ccc1OCc1ccccn1` was tested. Which “%Inh” value did it give?
The value was 48%.

For `COc1cc2ncnc(Nc3ccc(OCc4ccccc4Br)c(Cl)c3)c2cc1OC.Cl` [GI261590], which “%Inh” value is on record?
The value was 9%.

`Cc1ccc(C)c(NC(=O)NCCNc2ccnc(Nc3ccc(F)cc3)n2)c1` [GSK1379878] was tested. Which “%Inh” value did it give?
The value was 5%.

For `Cl.O=S(=O)(c1cccc(F)c1)c1ccc(Nc2ncnc3cc(Br)sc23)cc1Cl` [GSK306886], which “%Inh” value is on record?
Its value is 9%.

`CCc1nc(-c2cccc(C)c2)c(-c2ccnc(NC(=O)c3ccccc3)c2)s1` was tested. Which “%Inh” value did it give?
The value was 0%.

`FC(F)(F)c1ccc(-c2nn3ncccc3c2-c2ccnc(Nc3cccc(C(F)(F)F)c3)n2)cc1` [GW828205] was tested. Which “%Inh” value did it give?
Its value is 0%.

Which “%Inh” value does the source give for `Cl.c1ccc(Cn2ccc3cc(Nc4ncnc5ccccc45)ccc32)cc1` [GW275568] here?
The value was 0%.

For `C[C@@H]1CCN(C(=O)CO)C[C@@H]1N(C)c1ncnc2[nH]ccc12`, which “%Inh” value is on record?
The value was 3%.

With `O=C(NCCCN1CCCC1=O)c1cnc(NCc2cc(Cl)ccc2Cl)nc1NC1CCNCC1` as the molecule, how does the “%Inh” value read?
Its value is 0%.

For `CSc1nn2c(=O)cc(N3CCOCC3)nc2n1Cc1cccc(Cl)c1Cl` [GSK2347225], which “%Inh” value is on record?
Its value is 4%.

`COc1ccc(Nc2nccc(N3CCC(NC(=O)c4cccc(NC(C)=O)c4)C3)n2)cc1` (stereo not drawn) [GSK1379732] was tested. Which “%Inh” value did it give?
Its value is 24%.

Which “%Inh” value does the source give for `Fc1cccc(COc2ccc(Nc3ncnc4sc(-c5ccc[nH]5)cc34)cc2Cl)c1` [GW707818] here?
Its value is 3%.

For `O=C(Nc1ccccc1)Nc1ccc(Oc2ccc3nccn3n2)cc1`, which “%Inh” value is on record?
The value was 0%.

For `CN1c2ccc(-c3ccc(C(=O)NCCO)cc3)cc2-c2[nH]ncc2S1(=O)=O`, which “%Inh” value is on record?
The value was 24%.

How did the “%Inh” value turn out when `FC(F)(F)c1ccc(-c2cc(-c3c[nH]nc3-c3ccccn3)ccn2)cc1` [GW599550] was run?
The value was 10%.

Which “%Inh” value does the source give for `Nc1nccc2scc(-c3ccc4c(c3)CCN4C(=O)Cc3cc(F)ccc3F)c12` [GSK2587663] here?
Its value is 3%.

For `Cn1ccc2ncnc(Nc3ccc(Oc4cccc(Cl)c4)c(Cl)c3)c21`, which “%Inh” value is on record?
The value was 4%.

For `CS(=O)(=O)CCNCc1nc(-c2ccc3ncnc(Nc4ccc(OCc5cccc(F)c5)c(Cl)c4)c3c2)cs1.Cl` [GW583340], which “%Inh” value is on record?
Its value is 7%.

`CCCc1ccc(S(=O)(=O)NC2CCN(c3ccnc(Nc4ccc(OC)cc4)n3)C2)cc1` (stereo not drawn) [GSK1379737] was tested. Which “%Inh” value did it give?
Its value is 0%.

Each molecule was assayed on T2, DRAK2. Details: concentration: 1 μM, replicates: in singlicate; n = 1.
T2 construct: gene STK17B

Which “%Inh” value does the source give for `Cl.Cn1ccc(-c2cccc(Nc3ccnc4cc(-c5nccs5)ccc34)c2)n1` [GW525701] here?
Its value is 10%.

How did the “%Inh” value turn out when `Nc1nc(-c2ccccn2)c(-c2ccnc3ccccc23)s1` [GW548057] was run?
Its value is 3%.

Which “%Inh” value does the source give for `CC(C)N1CCC(n2cnc(-c3ccc(F)cc3)c2-c2ccnc(N)n2)CC1` [SB-223132] here?
Its value is 7%.

With `Fc1cccc(COc2ccc(Nc3ncnc4cc[nH]c34)cc2Cl)c1` as the molecule, how does the “%Inh” value read?
Its value is 6%.

`Cc1cc(N2CCC(NS(=O)(=O)c3ccc(F)cc3)CC2)nc(Nc2cccc(C#N)c2)n1.O=C(O)C(F)(F)F` [GSK1653537] was tested. Which “%Inh” value did it give?
The value was 0%.

For `C[C@H]1CC[C@@H](C(=O)Nc2ccccc2)CN1c1cc(-c2ccc3c(N)n[nH]c3c2)nc(N)n1` [GSK2283293], which “%Inh” value is on record?
Its value is 64%.

How did the “%Inh” value turn out when `CC(C)(C)c1ccc(-n2cnc3c(N)ncnc32)cc1` [SKF-97263] was run?
The value was 5%.

How did the “%Inh” value turn out when `Cc1ccc(NC(=O)c2cccc(C#N)c2)cc1-c1ccc(C(=O)Nc2ccncc2)cc1` [GSK1398463] was run?
Its value is 1%.

How did the “%Inh” value turn out when `Fc1cccc(COc2ccc(Nc3ncnc4nn5ccccc5c34)cc2Cl)c1` [GW689066] was run?
Its value is 0%.

`Cn1ccc2ncnc(Oc3ccc(NC(=O)Nc4cccnc4)c(Cl)c3)c21` was tested. Which “%Inh” value did it give?
The value was 2%.

With `COc1ccc(NC(=O)c2ccc(-c3cc(-c4nnc(C)o4)ccc3C)cc2)cc1` [GW595885] as the molecule, how does the “%Inh” value read?
Its value is 0%.

How did the “%Inh” value turn out when `CS(=O)(=O)CCNCc1ccc(-c2ccc3ncnc(Nc4ccc(OCc5ccccc5)c(Cl)c4)c3c2)o1.Cl` [GW574783] was run?
Its value is 0%.

How did the “%Inh” value turn out when `CSc1ccc(NC2=C(c3ccccc3Cl)C(=O)NC2=O)cc1` [SB-342411] was run?
Its value is 0%.

`CCn1c(-c2ccncc2)nc2cnccc21` [SB-735216] was tested. Which “%Inh” value did it give?
The value was 2%.

How did the “%Inh” value turn out when `Cn1cc(-c2ccc3c(c2)CCN3C(=O)Cc2cccc(C(F)(F)F)c2)c2c(N)ncnc21` [GSK2606414] was run?
The value was 0%.

Which “%Inh” value does the source give for `CNc1nccc(-c2c(-c3ccc(F)cc3)ncn2CCCN2CCOCC2)n1` [SB-222516] here?
Its value is 15%.

`CN1CCC(n2cnc(-c3ccc(F)cc3)c2-c2ccnc(NC3CCNCC3)n2)CC1` [SB-229482] was tested. Which “%Inh” value did it give?
Its value is 0%.

Which “%Inh” value does the source give for `Clc1cc(Nc2ncnc3cc[nH]c23)ccc1OCc1ccccn1` here?
The value was 20%.

Which “%Inh” value does the source give for `COc1cc2ncnc(Nc3ccc(OCc4ccccc4Br)c(Cl)c3)c2cc1OC.Cl` [GI261590] here?
Its value is 0%.

How did the “%Inh” value turn out when `Cc1ccc(C)c(NC(=O)NCCNc2ccnc(Nc3ccc(F)cc3)n2)c1` [GSK1379878] was run?
Its value is 3%.

Which “%Inh” value does the source give for `Cl.O=S(=O)(c1cccc(F)c1)c1ccc(Nc2ncnc3cc(Br)sc23)cc1Cl` [GSK306886] here?
Its value is 0%.

`CCc1nc(-c2cccc(C)c2)c(-c2ccnc(NC(=O)c3ccccc3)c2)s1` was tested. Which “%Inh” value did it give?
Its value is 0%.

`FC(F)(F)c1ccc(-c2nn3ncccc3c2-c2ccnc(Nc3cccc(C(F)(F)F)c3)n2)cc1` [GW828205] was tested. Which “%Inh” value did it give?
Its value is 18%.

How did the “%Inh” value turn out when `Cl.c1ccc(Cn2ccc3cc(Nc4ncnc5ccccc45)ccc32)cc1` [GW275568] was run?
Its value is 0%.

For `C[C@@H]1CCN(C(=O)CO)C[C@@H]1N(C)c1ncnc2[nH]ccc12`, which “%Inh” value is on record?
Its value is 13%.

Which “%Inh” value does the source give for `O=C(NCCCN1CCCC1=O)c1cnc(NCc2cc(Cl)ccc2Cl)nc1NC1CCNCC1` here?
Its value is 16%.

For `CSc1nn2c(=O)cc(N3CCOCC3)nc2n1Cc1cccc(Cl)c1Cl` [GSK2347225], which “%Inh” value is on record?
Its value is 0%.

How did the “%Inh” value turn out when `COc1ccc(Nc2nccc(N3CCC(NC(=O)c4cccc(NC(C)=O)c4)C3)n2)cc1` (stereo not drawn) [GSK1379732] was run?
Its value is 0%.

How did the “%Inh” value turn out when `Fc1cccc(COc2ccc(Nc3ncnc4sc(-c5ccc[nH]5)cc34)cc2Cl)c1` [GW707818] was run?
The value was 0%.

Which “%Inh” value does the source give for `O=C(Nc1ccccc1)Nc1ccc(Oc2ccc3nccn3n2)cc1` here?
The value was 0%.

Which “%Inh” value does the source give for `CN1c2ccc(-c3ccc(C(=O)NCCO)cc3)cc2-c2[nH]ncc2S1(=O)=O` here?
Its value is 29%.

For `FC(F)(F)c1ccc(-c2cc(-c3c[nH]nc3-c3ccccn3)ccn2)cc1` [GW599550], which “%Inh” value is on record?
The value was 0%.

Which “%Inh” value does the source give for `Nc1nccc2scc(-c3ccc4c(c3)CCN4C(=O)Cc3cc(F)ccc3F)c12` [GSK2587663] here?
The value was 5%.

`Cn1ccc2ncnc(Nc3ccc(Oc4cccc(Cl)c4)c(Cl)c3)c21` was tested. Which “%Inh” value did it give?
Its value is 1%.

For `CS(=O)(=O)CCNCc1nc(-c2ccc3ncnc(Nc4ccc(OCc5cccc(F)c5)c(Cl)c4)c3c2)cs1.Cl` [GW583340], which “%Inh” value is on record?
Its value is 17%.

With `CCCc1ccc(S(=O)(=O)NC2CCN(c3ccnc(Nc4ccc(OC)cc4)n3)C2)cc1` (stereo not drawn) [GSK1379737] as the molecule, how does the “%Inh” value read?
Its value is 0%.
